In general, AC50 refers to the concentration giving half of the maximal activity seen.

SMILES strings stand for the structures. Inconclusive results are not listed. Calls of active or inactive are those of the source. How the source made its calls, unless noted: active means hit-call score of the fitted dose curve at least 0.9, where 1 is the maximum; inactive means score below 0.9.

Assay [1] can be described thus: ATG_PXRE_CIS: Attagene CIS-FACTORIAL HepG2 Assay for human Pregnane X Receptor Element (PXRE) (AID 2282957). The conditions noted are these: HepG2 Attagene CIS-FACTORIAL PXRE reporter, mRNA; actives raise or lower the signal. In short, it runs like this:
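HepG2 cells transiently transfected with cis-regulated multiple reporter transcription units; endogenous factor activity measured as reporter mRNA 24 h after dosing. RT-PCR, fluorescent primer extension, HpaI digestion, capillary electrophoresis; bidirectional fit versus DMSO baseline.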

A short description of assay [2]: ATG_PPRE_CIS: Attagene CIS-FACTORIAL HepG2 Assay for human Peroxisome Proliferator-activated Response Element (PPRE) (AID 2282958). The note with it: HepG2 PPRE cis-element reporter, Attagene transcription factor profiling; actives raise or lower the signal. In short, it runs like this: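 HepG2, transient MRTU transfection (cis promoter elements, endogenous TFs). 24 h dosing. RNA → oligo(dT) RT → PCR → 6-FAM primer extension → HpaI digest → CE. Bidirectional fit vs DMSO.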

The nature of assay [3]: ATG_RORE_CIS: Attagene CIS-FACTORIAL HepG2 Assay for human RAR-related Orphan Receptor Element (RORE) (AID 2282959). The note with it: HepG2 Attagene cis-factorial RORE reporter, mRNA; actives raise or lower the signal. In short, it runs like this:
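Transient MRTU transfection of human HepG2 liver cells (FuGene 6); 24 h compound exposure; TriZol RNA, oligo(dT) RT, PCR, FAM labeling, HpaI cut, CE fragment analysis. DMSO = negative control/baseline.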

Assay [4] is described as follows: ATG_Sox_CIS: Attagene CIS-FACTORIAL HepG2 Assay for human SRY-box transcription factor (SOX) (AID 2282960). The conditions noted are these: HepG2 Attagene cis-factorial SOX reporter, mRNA; actives raise or lower the signal. In short, it runs like this:
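Endogenous factor activity in human liver HepG2 cells carrying transfected cis-regulated reporter units. RNA taken 24 h post-dose, reverse-transcribed, PCR-amplified and sized by capillary electrophoresis. Gain or loss of signal fitted relative to DMSO.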

Assay [5] deals with Transcription factor Sp1 (Homo sapiens) (UniProt P08047). Description: ATG_Sp1_CIS: Attagene CIS-FACTORIAL HepG2 Assay for human Specificity Protein 1 (Sp1) (AID 2282961). The note with it: HepG2 Sp1 cis-reporter transcription, actives raise or lower the signal. In short, it runs like this: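 Transient MRTU-transfected HepG2, 24 h compound exposure. Total RNA → oligo(dT) RT → PCR of reporter → 6-FAM primer extension → HpaI digest → CE. Endpoint fitted both directions vs DMSO.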
Transcription factor Sp1 (Homo sapiens), sequence (P08047 whole entry, looked up): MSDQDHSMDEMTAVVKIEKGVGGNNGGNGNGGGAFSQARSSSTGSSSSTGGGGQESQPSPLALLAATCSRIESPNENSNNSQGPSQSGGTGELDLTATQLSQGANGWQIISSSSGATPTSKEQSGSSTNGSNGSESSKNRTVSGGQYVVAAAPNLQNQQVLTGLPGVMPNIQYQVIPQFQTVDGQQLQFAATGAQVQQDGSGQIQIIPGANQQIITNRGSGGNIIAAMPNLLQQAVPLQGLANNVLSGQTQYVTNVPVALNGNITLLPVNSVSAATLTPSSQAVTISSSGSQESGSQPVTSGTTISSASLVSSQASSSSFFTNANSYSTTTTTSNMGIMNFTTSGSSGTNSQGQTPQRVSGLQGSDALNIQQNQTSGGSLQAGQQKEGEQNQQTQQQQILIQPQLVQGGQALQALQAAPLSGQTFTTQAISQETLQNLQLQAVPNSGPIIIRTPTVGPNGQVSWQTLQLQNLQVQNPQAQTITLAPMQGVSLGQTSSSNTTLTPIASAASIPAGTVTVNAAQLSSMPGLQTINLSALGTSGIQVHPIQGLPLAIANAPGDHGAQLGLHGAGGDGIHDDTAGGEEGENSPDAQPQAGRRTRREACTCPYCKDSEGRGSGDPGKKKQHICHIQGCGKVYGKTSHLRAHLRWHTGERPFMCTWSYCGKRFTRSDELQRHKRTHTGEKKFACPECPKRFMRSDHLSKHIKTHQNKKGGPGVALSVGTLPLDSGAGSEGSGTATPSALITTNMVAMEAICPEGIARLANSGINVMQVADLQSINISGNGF

Assay [6] in a line: ATG_SREBP_CIS: Attagene CIS-FACTORIAL HepG2 Assay for human Sterol Regulatory Element Binding (SREBP) (AID 2282962). The conditions noted are these: HepG2 Attagene cis-factorial SREBP reporter, mRNA; actives raise or lower the signal. In short, it runs like this: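 Transfected HepG2 (cis-regulated reporter library, endogenous TFs) → compound 24 h → total RNA → oligo(dT) RT → reporter-specific PCR → FAM primer extension, HpaI cut → CE fluorescence. Fit bidirectional vs DMSO.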

Assay [7] has as its target Signal transducer and activator of transcription 3 (Homo sapiens) (UniProt P40763). The experiment in a line: ATG_STAT3_CIS: Attagene CIS-FACTORIAL HepG2 Assay for human Signal Transducer and Activator of Transcription 3 (STAT3) (AID 2282963). The note with it: HepG2, Attagene cis-factorial STAT3 reporter transcription; actives raise or lower the signal. In short, it runs like this: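 HepG2 cells transiently transfected with multiple cis-element-driven reporter units report endogenous transcription factor activity. After 24 h compound exposure, reporter mRNA is measured by RT-PCR, 6-FAM labelling, HpaI digestion and capillary electrophoresis. Fitted bidirectionally versus DMSO.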

Assay [8] can be described thus: ATG_TA_CIS: Attagene CIS-FACTORIAL HepG2 Assay for human TA Basal Promoter (AID 2282964). The note with it: HepG2 Attagene CIS-factorial TA basal promoter reporter; actives raise or lower the signal. The method, boiled down:
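Read-out: fluorescent reporter-transcript fragments resolved by capillary electrophoresis after RT-PCR and HpaI digestion. Source: HepG2 cells carrying transiently transfected multi-reporter cis constructs, treated 24 h. Endpoint fitted bidirectionally relative to DMSO.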

A short description of assay [9]: ATG_TCF_b_cat_CIS: Attagene CIS-FACTORIAL HepG2 Assay for human T-Cell-Factor with beta-catenin (TCF/b-cat) (AID 2282965). The note with it: HepG2 TCF/beta-catenin cis-reporter transcription, actives raise or lower the signal. In short, it runs like this:
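HepG2, transient MRTU transfection, cis-element-driven reporters (endogenous TFs). 24 h compound exposure. Readout: reporter mRNA by RT-PCR + 6-FAM primer extension, HpaI digest, capillary electrophoresis. Gain/loss fit vs DMSO baseline.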

A short description of assay [10]: ATG_TAL_CIS: Attagene CIS-FACTORIAL HepG2 Assay for human TAL Basal Promoter (AID 2282966).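 Further: background control endpoint measuring basal TAL promoter reporter mRNA not a specific factor.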 The conditions noted are these: HepG2 Attagene cis-factorial TAL promoter reporter; actives raise or lower the signal. In short, it runs like this: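 HepG2 cells were transiently transfected with promoter-driven multiplexed reporter units and dosed for 24 h. Reporter mRNA was measured by RT-PCR with capillary electrophoresis fluorescence; bidirectional fits used DMSO as baseline, serving as a background control.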

A short description of assay [11]: ATG_TGFb_CIS: Attagene CIS-FACTORIAL HepG2 Assay for human Transforming Growth Factor (TGF) (AID 2282967). The note with it: HepG2 Attagene CIS TGFb reporter, mRNA transcription; actives raise or lower the signal. The method, boiled down: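 Transient MRTU transfection of HepG2 (FuGene 6). Dose 24 h. TriZol RNA, oligo(dT) RT, PCR, 6-FAM primer extension, HpaI cut, CE. Bidirectional fit, DMSO = baseline.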

Assay [12] can be described thus: ATG_VDRE_CIS: Attagene CIS-FACTORIAL HepG2 Assay for human Vitamin D Receptor Element (VDRE) (AID 2282968). The conditions noted are these: HepG2 VDRE cis-reporter transcription, actives raise or lower the signal. The method, boiled down: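 Transiently transfected HepG2 cells carrying cis-regulated reporter transcription units were exposed for 24 h. Reporter mRNA was measured by RT-PCR with fluorescent labelling and capillary electrophoresis, and fitted in both directions against DMSO.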

Assay [13] has as its target Estrogen receptor (Homo sapiens) (UniProt P03372). The experiment in a line: ATG_ERa_TRANS: Attagene TRANS-FACTORIAL HepG2 Assay for human Estrogen Receptor alpha (ERa) (AID 2282970; active means hit-call score of the fitted dose curve at least 0.9, where 1 is the maximum). The conditions noted are these: HepG2 Attagene TRANS ERa GAL4 reporter, mRNA. The method, boiled down:
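HepG2 cells transiently transfected with multiplexed GAL4-UAS reporter units; ERa activity read via exogenous chimeric NR-Gal4 protein. After 24 hour compound exposure, reporter mRNA measured by RT-PCR with 6-FAM labelling and capillary electrophoresis; gain-of-signal fitted relative to DMSO.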

Assay [14] concerns the target Steroid hormone receptor ERR1 (Homo sapiens) (UniProt P11474). The experiment in a line: ATG_ERRa_TRANS: Attagene TRANS-FACTORIAL HepG2 Assay for human Estrogen-Related Receptor alpha (ERRa) (AID 2282971; active means hit-call score of the fitted dose curve at least 0.9, where 1 is the maximum). The note with it: HepG2 Attagene TRANS reporter, ERRa transactivation. The method, boiled down:
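HepG2 cells transiently transfected with multiplexed GAL4-UAS reporter units reading chimeric ERRa-Gal4 activity; 24 h compound exposure. Reporter mRNA measured by RT-PCR, 6-FAM labelling, HpaI digest and capillary electrophoresis; gain of signal fitted versus DMSO baseline.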

For assay [15], the target named is X-box-binding protein 1 (Homo sapiens) (UniProt P17861). Description: ATG_Xbp1_CIS: Attagene CIS-FACTORIAL HepG2 Assay for human X-box Binding Protein 1 (XBP1) (AID 2282972). The note with it: HepG2 XBP1 cis-element reporter, Attagene multiplex; actives raise or lower the signal. The method, boiled down:
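HepG2, transient MRTU transfection (cis-promoter driven), 24 h compound exposure. Total RNA → oligo(dT) RT → PCR → 6-FAM labeling → HpaI cut → CE. Bidirectional fit vs DMSO.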

The nature of assay [16]: ATG_M_19_TRANS: Attagene TRANS-FACTORIAL HepG2 Assay for M19 Transcription Factor (Internal Marker) (AID 2282974; active means hit-call score of the fitted dose curve at least 0.9, where 1 is the maximum). The conditions noted are these: HepG2 Attagene TRANS-FACTORIAL M19 internal marker reporter. The method, boiled down:
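Fluorescence of 6-FAM-labelled reporter cDNA fragments, separated by capillary electrophoresis, served as the readout. These derived from HepG2 cells carrying transfected GAL4-UAS reporter units after 24 h dosing, with DMSO as negative control.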

The nature of assay [17]: ATG_GAL4_TRANS: Attagene TRANS-FACTORIAL HepG2 Assay for GAL4 (Internal Marker) (AID 2282976; active means hit-call score of the fitted dose curve at least 0.9, where 1 is the maximum). The note with it: HepG2 Attagene TRANS GAL4 internal marker reporter. The method, boiled down: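 HepG2 cells transiently transfected with multiplexed GAL4-UAS reporter constructs were dosed for 24 h. Reporter mRNA was measured by RT-PCR, 6-FAM primer extension, HpaI digestion and capillary electrophoresis, and gain of signal was fitted relative to DMSO.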

The target in assay [18] is Estrogen-related receptor gamma (Homo sapiens) (UniProt P62508). Description: ATG_ERRg_TRANS: Attagene TRANS-FACTORIAL HepG2 Assay for human Estrogen-Related Receptor gamma (ERRg) (AID 2282977; active means hit-call score of the fitted dose curve at least 0.9, where 1 is the maximum;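 further: hits increase reporter signal over DMSO so potencies reflect activators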). The note with it: HepG2 Attagene TRANS reporter, ERRg transactivation. The method, boiled down:
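Transfect HepG2 with multiple GAL4-UAS reporter transcription units; dose chemicals 24 h; isolate RNA, reverse-transcribe with oligo(dT), PCR-amplify, label with 6-FAM, digest with HpaI; size fragments by capillary electrophoresis. DMSO serves as negative control.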

In assay [19] the target is Nuclear receptor subfamily 1 group I member 3 (Homo sapiens) (UniProt Q14994). Description: ATG_CAR_TRANS: Attagene TRANS-FACTORIAL HepG2 Assay for human Constitutive Androstane Receptor (CAR) (AID 2282969; active means hit-call score of the fitted dose curve at least 0.9, where 1 is the maximum;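 further: activators raise reporter mRNA above DMSO so AC50 marks induction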). The note with it: HepG2 Attagene TRANS-FACTORIAL CAR reporter. The method, boiled down:
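HepG2 cells transiently transfected with GAL4-UAS reporter units; TRANS format reads activity of exogenous chimeric NR-Gal4 protein. After 24 h dosing, reporter mRNA quantified by RT-PCR, 6-FAM labelling and capillary electrophoresis; gain of signal fitted against DMSO.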

Assay [20] addresses Glucocorticoid receptor (Homo sapiens) (UniProt P04150). The experiment in a line: ATG_GR_TRANS: Attagene TRANS-FACTORIAL HepG2 Assay for human Glucocorticoid Receptor (GR) (AID 2282978; active means hit-call score of the fitted dose curve at least 0.9, where 1 is the maximum;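 further: activators score as hits since higher reporter transcript over DMSO is fitted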). The conditions noted are these: HepG2 Attagene TRANS GR reporter, mRNA transcription. In short, it runs like this:
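Fluorescent capillary-electrophoresis quantitation of reporter mRNA is the readout, taken 24 h after dosing human HepG2 cells carrying transiently transfected GAL4-UAS reporter units activated by chimeric NR-GAL4 fusions; activity scored as induction over DMSO.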

Estrogen receptor (Homo sapiens), sequence (P03372 whole entry, looked up, the tested form may be a part): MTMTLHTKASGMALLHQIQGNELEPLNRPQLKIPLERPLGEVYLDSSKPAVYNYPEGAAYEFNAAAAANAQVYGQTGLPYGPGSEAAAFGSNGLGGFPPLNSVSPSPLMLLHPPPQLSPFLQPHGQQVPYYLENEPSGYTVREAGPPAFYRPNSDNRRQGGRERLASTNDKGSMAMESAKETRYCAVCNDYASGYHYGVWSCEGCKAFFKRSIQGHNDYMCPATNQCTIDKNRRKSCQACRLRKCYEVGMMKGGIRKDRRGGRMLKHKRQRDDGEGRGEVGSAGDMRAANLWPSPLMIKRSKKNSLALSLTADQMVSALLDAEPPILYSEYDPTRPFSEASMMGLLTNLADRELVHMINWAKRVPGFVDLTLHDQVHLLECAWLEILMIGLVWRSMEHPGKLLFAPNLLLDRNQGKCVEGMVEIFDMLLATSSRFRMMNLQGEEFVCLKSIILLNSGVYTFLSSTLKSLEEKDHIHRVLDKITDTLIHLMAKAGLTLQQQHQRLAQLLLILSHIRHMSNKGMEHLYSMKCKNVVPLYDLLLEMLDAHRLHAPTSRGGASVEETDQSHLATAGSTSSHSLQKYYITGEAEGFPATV
Signal transducer and activator of transcription 3 (Homo sapiens), sequence (P40763 whole entry, looked up): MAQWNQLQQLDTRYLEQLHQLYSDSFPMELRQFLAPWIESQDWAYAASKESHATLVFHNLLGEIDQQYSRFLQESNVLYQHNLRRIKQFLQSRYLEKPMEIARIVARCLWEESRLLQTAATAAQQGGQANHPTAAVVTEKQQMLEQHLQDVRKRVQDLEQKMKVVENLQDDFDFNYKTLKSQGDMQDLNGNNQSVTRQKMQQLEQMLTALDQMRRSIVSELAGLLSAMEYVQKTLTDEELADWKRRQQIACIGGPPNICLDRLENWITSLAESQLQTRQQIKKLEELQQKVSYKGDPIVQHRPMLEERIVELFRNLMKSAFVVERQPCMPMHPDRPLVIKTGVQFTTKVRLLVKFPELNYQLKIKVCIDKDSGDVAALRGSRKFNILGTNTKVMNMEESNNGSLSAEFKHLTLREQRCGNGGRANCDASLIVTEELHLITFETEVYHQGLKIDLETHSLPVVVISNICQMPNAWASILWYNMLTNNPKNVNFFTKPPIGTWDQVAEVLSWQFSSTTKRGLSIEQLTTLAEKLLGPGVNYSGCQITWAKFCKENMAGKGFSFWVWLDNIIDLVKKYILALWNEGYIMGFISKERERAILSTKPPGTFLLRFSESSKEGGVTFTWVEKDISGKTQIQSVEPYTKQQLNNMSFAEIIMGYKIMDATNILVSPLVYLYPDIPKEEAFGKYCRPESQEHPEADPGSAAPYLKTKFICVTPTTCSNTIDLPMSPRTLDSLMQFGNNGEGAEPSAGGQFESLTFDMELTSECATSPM
Nuclear receptor subfamily 1 group I member 3 (Homo sapiens), sequence (Q14994 whole entry, looked up, the tested form may be a part): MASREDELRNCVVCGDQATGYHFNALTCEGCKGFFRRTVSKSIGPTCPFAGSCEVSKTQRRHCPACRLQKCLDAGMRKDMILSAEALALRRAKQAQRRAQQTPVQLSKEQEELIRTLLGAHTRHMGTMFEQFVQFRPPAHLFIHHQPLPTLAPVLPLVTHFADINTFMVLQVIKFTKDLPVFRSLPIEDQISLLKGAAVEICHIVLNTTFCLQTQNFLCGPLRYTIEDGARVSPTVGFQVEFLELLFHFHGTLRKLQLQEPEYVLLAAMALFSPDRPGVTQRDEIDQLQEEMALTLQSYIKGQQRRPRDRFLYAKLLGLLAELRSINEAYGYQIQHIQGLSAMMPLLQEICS
X-box-binding protein 1 (Homo sapiens), sequence (P17861 whole entry, looked up): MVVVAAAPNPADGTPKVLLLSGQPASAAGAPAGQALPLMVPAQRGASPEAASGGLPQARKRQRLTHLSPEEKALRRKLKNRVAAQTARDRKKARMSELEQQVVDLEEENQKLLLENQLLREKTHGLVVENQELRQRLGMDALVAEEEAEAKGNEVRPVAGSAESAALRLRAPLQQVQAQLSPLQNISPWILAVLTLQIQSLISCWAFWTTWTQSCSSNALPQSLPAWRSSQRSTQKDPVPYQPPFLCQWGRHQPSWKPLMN
Estrogen-related receptor gamma (Homo sapiens), sequence (P62508 whole entry, looked up, the tested form may be a part): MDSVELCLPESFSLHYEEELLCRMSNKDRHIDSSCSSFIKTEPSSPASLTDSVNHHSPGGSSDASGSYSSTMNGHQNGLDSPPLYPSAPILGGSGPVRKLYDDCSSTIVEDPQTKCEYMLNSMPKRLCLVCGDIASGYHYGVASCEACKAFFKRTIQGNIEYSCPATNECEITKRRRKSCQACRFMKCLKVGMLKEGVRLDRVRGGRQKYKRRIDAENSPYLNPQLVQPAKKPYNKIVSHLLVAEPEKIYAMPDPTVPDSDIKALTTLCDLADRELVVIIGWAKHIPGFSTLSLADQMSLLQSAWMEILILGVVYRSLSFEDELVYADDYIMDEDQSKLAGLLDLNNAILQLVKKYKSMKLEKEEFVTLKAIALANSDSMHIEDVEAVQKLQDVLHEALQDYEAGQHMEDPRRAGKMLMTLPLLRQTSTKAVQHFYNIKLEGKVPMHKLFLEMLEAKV
Glucocorticoid receptor (Homo sapiens), sequence (P04150 whole entry, looked up, the tested form may be a part): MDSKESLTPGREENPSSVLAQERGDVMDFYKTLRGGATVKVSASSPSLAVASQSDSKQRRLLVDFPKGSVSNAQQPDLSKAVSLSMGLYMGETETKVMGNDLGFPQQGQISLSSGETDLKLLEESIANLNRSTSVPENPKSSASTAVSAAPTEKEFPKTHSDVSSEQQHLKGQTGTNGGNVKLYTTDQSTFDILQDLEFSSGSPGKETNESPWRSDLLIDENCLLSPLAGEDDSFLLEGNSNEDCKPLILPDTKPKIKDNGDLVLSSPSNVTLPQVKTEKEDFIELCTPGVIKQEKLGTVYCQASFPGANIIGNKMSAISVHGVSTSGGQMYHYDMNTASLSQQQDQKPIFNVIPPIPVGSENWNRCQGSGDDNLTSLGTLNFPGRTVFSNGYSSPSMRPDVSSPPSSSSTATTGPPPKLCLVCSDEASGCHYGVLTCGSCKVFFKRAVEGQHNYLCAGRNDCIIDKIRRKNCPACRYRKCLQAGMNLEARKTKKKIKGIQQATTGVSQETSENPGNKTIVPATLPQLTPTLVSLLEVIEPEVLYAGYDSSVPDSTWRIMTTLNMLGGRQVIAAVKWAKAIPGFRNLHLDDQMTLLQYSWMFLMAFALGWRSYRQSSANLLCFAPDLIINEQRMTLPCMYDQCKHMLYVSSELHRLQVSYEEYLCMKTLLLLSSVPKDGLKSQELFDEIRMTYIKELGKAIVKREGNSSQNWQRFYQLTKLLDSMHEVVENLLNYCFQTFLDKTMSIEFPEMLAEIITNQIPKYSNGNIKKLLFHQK
Steroid hormone receptor ERR1 (Homo sapiens), sequence (P11474 whole entry, looked up, the tested form may be a part): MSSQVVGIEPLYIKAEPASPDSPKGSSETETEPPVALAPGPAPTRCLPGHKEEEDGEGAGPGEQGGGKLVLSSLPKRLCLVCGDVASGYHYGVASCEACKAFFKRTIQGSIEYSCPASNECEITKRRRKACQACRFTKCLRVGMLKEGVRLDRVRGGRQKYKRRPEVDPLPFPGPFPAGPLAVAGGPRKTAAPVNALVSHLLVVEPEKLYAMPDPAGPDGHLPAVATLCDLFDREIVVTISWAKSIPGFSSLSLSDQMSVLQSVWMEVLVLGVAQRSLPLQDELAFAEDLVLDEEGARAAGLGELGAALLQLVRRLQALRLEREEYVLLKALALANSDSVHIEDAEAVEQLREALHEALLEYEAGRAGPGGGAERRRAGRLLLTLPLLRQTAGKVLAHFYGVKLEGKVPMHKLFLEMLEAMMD

Turning to `Brc1cc(Br)c(Oc2c(Br)cc(Br)c(Br)c2Br)cc1Br`, the result in assay [1], in assay [2], in assay [3], in [4], in [5] and in assay [6] was inactive. For the same compound, the result in [7], in [8], in assay [9], in assay [10], in assay [11] and in assay [12] was inactive. For the same compound, the compound was classed as inactive in assay [13], in assay [14], in [15], in assay [16], in assay [17] and in assay [18].
Turning to `O=C1OC(=O)c2cc(-c3ccc4c(c3)C(=O)OC4=O)ccc21`, the outcome in assay [1], in assay [2], in [3], in [4], in assay [5] and in assay [6] was inactive. Further, the compound was called inactive in [7], in [8], in assay [9], in assay [10], in [11] and in assay [12]. In addition, the call in assay [19], in [13], in assay [15], in assay [16] and in assay [17] was inactive.
Regarding `NCc1cccc(CN)c1`, the result in assay [1], in assay [2], in [3], in assay [4], in [5] and in [6] was inactive. The compound was called inactive in [7], in [8], in assay [9], in [10], in assay [11] and in assay [12]. For the same compound, the compound was classed as inactive in [19], in [15], in [16], in assay [17] and in assay [20].
Take `CCCCCc1ccc(O)cc1`: the AC50 in assay [1] was 33.4 µM (active); in [13], 1.6 µM (active). Further, the call in assay [2], in [3], in [4], in [5], in assay [6] and in [7] was inactive. For the same compound, the compound was classed as inactive in assay [8], in assay [9], in [10], in assay [11], in [12] and in [19]. Moreover, the outcome in assay [15] was inactive.

For the origin of these results see PubChem BioAssay (EPA / NIEHS).
